# Assay outcomes: PubChem BioAssay, National Center for Advancing Translational Sciences (NCATS)
# Tau fibril ThT = inhibitors of human tau fibril formation, thioflavin T binding; P10636; recombinant tau K18 P301L, heparin-induced fibrillization, ThT fluorescence; Potency, µM (doses to about 57.4 µM), inactives show at the highest dose activity, negative = inhibition, hits mostly inhibitors; 2.1% of 270,000 active; AID 1460; note: nearly all actives have a fitted effect of over 55% in size
# Target sequence (P10636 561-689 P618L limits assumed): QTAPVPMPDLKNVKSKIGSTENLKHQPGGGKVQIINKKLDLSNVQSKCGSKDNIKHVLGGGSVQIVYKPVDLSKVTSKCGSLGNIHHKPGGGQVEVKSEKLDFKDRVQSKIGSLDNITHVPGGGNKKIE
#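 Heparin-induced fibrillization of the P301L-mutant K18 repeat-domain fragment of human tau was followed by ThT binding in quantitative high-throughput format.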
# Tau fluor cs = counter-screen for tau fibril formation inhibitors | tau K18 P301L (four-repeat tau fragment) Alexa594 fluorescence, heparin fibrillization | Potency, µM (titrated, usually from 57.7 µM), for inactives: top-dose activity change, negative = decrease | 0.93% of 280,000 active | AID 1463; note: nearly all actives have a fitted effect of over 55% in size
#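 Human K18 P301L tau (15 uM unlabeled plus 0.24 uM Alexa 594-labeled, final) in 100 mM sodium acetate pH 7 was mixed with compound and 20 uM heparin and incubated 6 hr at 37 C.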
# Tau FP inhib = inhibitors of human tau fibril formation; AID 1468; Potency, µM (top dose mostly 57.7 µM), for the others: top-dose activity, negative = inhibition, hits mostly inhibitors; P10636; 0.39% of 280,000 active; K18 P301L tau heparin fibrillization, Alexa594 FP, 6 h; note: nearly all actives have a fitted effect of over 55% in size
#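 Human K18 P301L fragment (15 uM unlabeled plus 0.24 uM Alexa 594-labeled) in 100 mM sodium acetate pH 7 with compound, aggregation induced by 20 uM heparin for 6 hr at 37 C. ThT (30 uM) added for 1 hr, then Alexa 594 FP read.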
# RORg inh = blocks mouse ROR gamma transcriptional activity. P51450. Drosophila S2 Gal4-RORgamma UAS-luciferase reporter, 20 h. Potency, µM (titrated, usually from 53.6 µM), for inactives: at the highest dose activity change, negative = inhibition, actives largely listed as inhibitors. 5.4% of 310,000 active. AID 2551; note: nearly all actives have a fitted effect of over 60% in size
# Target sequence (P51450 whole entry, looked up, the tested form may be a part): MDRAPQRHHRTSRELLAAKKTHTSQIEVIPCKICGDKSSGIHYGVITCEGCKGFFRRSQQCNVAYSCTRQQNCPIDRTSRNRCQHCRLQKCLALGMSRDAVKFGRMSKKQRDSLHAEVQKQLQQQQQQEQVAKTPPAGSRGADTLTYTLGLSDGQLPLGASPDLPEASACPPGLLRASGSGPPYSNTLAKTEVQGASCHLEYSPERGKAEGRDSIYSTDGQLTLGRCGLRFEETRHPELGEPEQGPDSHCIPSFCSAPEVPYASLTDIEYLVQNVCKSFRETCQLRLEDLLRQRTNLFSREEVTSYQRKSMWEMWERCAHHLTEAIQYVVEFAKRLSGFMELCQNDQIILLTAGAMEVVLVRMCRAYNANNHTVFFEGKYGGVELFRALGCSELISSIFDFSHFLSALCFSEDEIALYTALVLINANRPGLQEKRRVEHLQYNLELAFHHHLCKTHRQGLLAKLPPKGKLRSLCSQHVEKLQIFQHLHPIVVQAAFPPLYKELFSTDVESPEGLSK
#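 Compounds are pin-transferred onto Drosophila Schneider cells expressing a copper-inducible Gal4–ROR gamma transactivation domain fusion. After 1 hr, copper sulfate is added to 700 uM final; luciferase is read 20 hr later.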
# VP16 counter = inhibits Gal4-VP16 luciferase reporter, ROR gamma counter-screen; Potency, µM (titrated, usually from 53.6 µM), without a hit: at the top dose activity, negative = inhibition, most hits filed as inhibitors; AID 2546; 3.5% of 310,000 active; Drosophila S2 Gal4-VP16 UAS-luciferase, luminescence, 20 h;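 note: Gal4-VP16 expression switched on by copper sulfate through the metallothionein promoter; nearly all actives have a fitted effect of over 50% in size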
# * marks the source's active call; other numbers are inactive results; ? = inconclusive; . = not tested or not shown; ! = not confirmed by another sample; [ ] = dose if it differs, or a comment. A selection: hits, their analogues and other compounds. The true share with any hit is near 7.3%. Calls come from the whole dose curve; as a rule, active = well fitted curve in the direction sought with a large enough effect; inconclusive = small, poorly fitted or top-dose-only effect, or another doubt; inactive = no such curve, though single readings can be large; an effect the other way counts as inactive or inconclusive. % is set by controls: 0 for no effect and ±100 for the full control effect; potency is the fitted concentration of half-maximal effect.
SMILES,Tau fibril ThT,Tau fluor cs,Tau FP inhib,RORg inh,VP16 counter
CCCCNC(=O)c1cn(CC)c2ccc(S(=O)(=O)N3CCCCCC3)cc2c1=O,.,.,.,0%,-8%
O=C(CSc1ncc(-c2ccccc2)[nH]1)Nc1ccc(Cl)cc1,-9%,14µM*[quencher],-12%,.,.
COc1cccc(C(=O)Nc2c(C(=O)c3ccc(F)cc3)oc3ccccc23)c1,-3%,-16%,?,.,.
O=C(/C=C/C(=O)N1CCc2ccccc2C1)N1CCc2ccccc2C1,?,-12%,7%,?,20µM*
S=C(Nc1ccccc1)N1CCC(Cc2ccccc2)CC1,.,.,.,6.3µM*,6.3µM*
Nc1ncc(S(=O)(=O)NCc2ccc(Cl)cc2)cn1,0%,-2%,7%,.,.
O=C(NC1CCN(Cc2ccccc2)CC1)c1ccccc1OCc1ccccc1Cl,.,.,.,41%,-12%
C=CCn1c(Cc2c[nH]c3ccccc23)nnc1SCC(=O)NCc1ccccc1,-6%,-5%,-5%,17%,0%
CCOc1ccc(/C=C2\SC(=O)N(c3ccc(O)cc3)C2=O)cc1OC,.,4%[0.0958 µM],-3%[0.0958 µM],8%,2%
CCn1c(-c2csc3c2CCCC3)n[nH]c1=S,-8%,-5%,-6%,4µM*,4.5µM*
CCc1ccc(OCC2c3cc(OC)c(OC)cc3CCN2C(=O)c2ccc(S(=O)(=O)N3CCCC3)cc2)cc1 (configuration not stated),-5%,1%,13%,.,.
C/C(=N/Nc1cc(-c2ccccc2)nc(-c2ccccc2)n1)c1ccc(O)cc1,?,7.1µM*[quencher],?,-1%[10 µM],-28%
COc1ccc(C(=O)N2CCC(O)(c3ccc(Cl)cc3)CC2)cc1OC,.,-4%,1%,?,9%
COc1ccc(C(C)=O)c(O)c1,-2%,-6%,-5%,-35%,0%
O=C(NCC(c1cccs1)S(=O)(=O)c1cccs1)c1ccc(Cl)cc1 (configuration not stated),-4%,-18%,?,.,.
O=c1cc(O)c2sc(Nc3ccc(Cl)c(F)c3)nc2[nH]1,16µM*,?,13µM*,24%,-4%
CN(CCc1ccccn1)C(=S)NC(=O)c1ccco1,1%,-2%,-11%,14µM*,?
COC(=O)CCCC1=CC2=CC(=O)C(C)(OC(=O)c3cccs3)C(=O)C2=CN1Cc1ccc2c(c1)OCO2 (configuration not stated),13µM*!,-8%[11.6 µM],?,11%,8%
COc1cc(C(=O)Nc2ccccc2-c2nc(-c3ccccc3)no2)cc(OC)c1OC,?,-10%,-18%,.,.
CCCCC(=O)NC(=S)Nc1ccc(S(=O)(=O)N2CCCC2)cc1,-5%,-15%,-4%,13µM*,-20%
CC(NC(=S)Nc1cccc(F)c1)C(c1cccs1)N1CCOCC1 (configuration not stated),.,-13%,3%,8.9µM*,?
O=C(OCN1C(=O)C(=O)c2ccccc21)c1ccc(Cl)cc1,.,.,.,12%,6%
N#CC1=C(N)C(C#N)(C#N)C(c2cccnc2)C2CC(c3ccccc3)CC=C12 (configuration not stated),25µM*,-29%,?,11µM*,18µM*
CCn1c(-c2ccc([N+](=O)[O-])cc2)n[nH]c1=S,-18%,3%,0%,11µM*,-24%
CCSc1nc2ccccc2n1C(=O)/C=C\c1ccc(OC)c(OC)c1,10µM*,-18%,?,10µM*,10µM*
SMILES,Tau fibril ThT,Tau fluor cs,Tau FP inhib,RORg inh,VP16 counter
COc1cc2c(cc1NC(=O)COC(=O)[C@@H](NS(=O)(=O)c1cccc(Cl)c1)C(C)C)oc1ccccc12,-10%,-28%,?,13µM*,11µM*
CN(CCO)c1nc(N)c2c(N)nc3c(c2c1C#N)CC(=O)N3Cc1cccs1,?,-27%,2%,-16%,2%
Cc1ccccc1CN1C(=O)c2ccccc2S(=O)c2ccc(C(=O)NC3CCC(C)CC3)cc21 (configuration not stated),-6%,-4%,0%,.,.
O=C(Oc1ccccc1)N1CCC2(CC1)CCN(c1ccccn1)CC2,.,.,.,27%,-14%
CC1CCc2c(nc3sc4c(c3c2N)CCCC4)C1 (configuration not stated),?,-10%,6%,13µM*,?
COc1cccc(/C=N/NC(=O)C(=O)N/N=C/c2cccc(OC)c2O)c1O,?,2%,-7%,19%,-7%
Cc1cccc(NC(=O)C2CCCN(S(=O)(=O)c3c(C)n[nH]c3C)C2)c1 (configuration not stated),-3%,-11%,-4%,.,.
Cc1cc2nc(CCN(C(=S)NCC(C)C)C3CCCC3)[nH]c2cc1C,-11%,-25%,-7%,7.1µM*,?
CC1CCC/C(=N/Nc2nc3ccccc3s2)C1 (configuration not stated),?,?,-6%,6.3µM*,?
CCN(C(=O)CSc1nc2ccccc2[nH]1)c1ccccc1,-14%,-8%,-4%,.,.
CSc1ccccc1NC(=O)C(=O)c1c[nH]c2ccccc12,-1%,?,10µM*,-1%,?
CCOC(=O)c1ccccc1NC(=S)N1CC(C)CC(C)C1 (configuration not stated),-13%,-11%,-2%,?,?
CCOC(=O)c1c(NC(C)=O)c2c3c(sc2n1Cc1nc(-c2cccc(C)c2)oc1C)CCCC3,-5%,-2%,-5%,.,.
S=c1[nH]nc(-c2ccccn2)n1/N=C/c1cccc(Cl)c1,-9%,-10%,-8%,11µM*,?
C=CCNC(=S)Nc1cccc(NC(=S)NCC=C)c1,-3%,-11%,9%,7.9µM*,?
CCc1nn(CC(=O)NCc2ccc(OC)cc2OC)c(=O)c2cc3c(OC)cccc3n12,6%,4%,2%,.,.
Fc1ccc(-c2cc3nc4c(c(N5CCOCC5)n3n2)CCCC4)cc1,?,-17%,-3%,3.2µM*,-11%
Cc1cccc(OCCCOc2cccc3cccnc23)c1C,?,-9%,2%,13µM*,?
C=C(C)COc1ccc(-c2[nH]ncc2-c2ccccc2)c(O)c1,-15%,18µM*[quencher],-5%,?,?
CC(NC(=O)c1ccc2c(c1)C(=O)N(Cc1cccnc1)C2=O)c1ccccc1 (configuration not stated),.,.,.,7%,2%
CCOc1ccc(NC(=O)C(C)C(Cc2ccc(C)cc2)C(=O)O)cc1 (configuration not stated),.,.,.,3%,0%
Cc1cc2ncn(-c3ncnc4sc(C)c(C)c34)c2cc1C,-3%,0%,-4%,5%,-29%
COc1cc(/C=C2\C(=N)N3N=CSC3=NC2=O)ccc1OS(=O)(=O)c1ccccc1[N+](=O)[O-],.,.,.,-32%,-16%
S=C(Nc1ccc(Cl)cc1)c1nc2ccccc2s1,?,-20%,-7%,0.32µM*,1.4µM*
COc1cccc(N2C(=O)/C(=C\c3cccs3)NC2=S)c1,?,-16%,2%,10µM*,?
